Results as given in PubChem BioAssay.
The source made the active and inactive calls.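 The calls were made as follows, unless noted: active = fluorescence slope higher than the sample average by over 3 SD (cut at about -0.22 in these data, passing the limit was not always enough); inactive = the rest.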

target: Dual specificity protein phosphatase 6 (Homo sapiens) (UniProt Q16828); experiment: DUSP6 inhibitors restoring Erk phosphorylation by chemical complementation, primary imaging in DUSP6-transfected HeLa (AID 609;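 active = compounds giving at least 50% inhibition in the cell-based MKP-3 phosphatase rescue imaging test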;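 also: phospho-Erk level distribution per well compared with pooled transfected vehicle control wells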); conditions: HeLa MKP-3 transfected, phospho-Erk imaging KS statistic; at 10 µM; stronger effect = higher value; cells stimulated with TPA for 15 min
Sequence (Q16828 whole entry, looked up): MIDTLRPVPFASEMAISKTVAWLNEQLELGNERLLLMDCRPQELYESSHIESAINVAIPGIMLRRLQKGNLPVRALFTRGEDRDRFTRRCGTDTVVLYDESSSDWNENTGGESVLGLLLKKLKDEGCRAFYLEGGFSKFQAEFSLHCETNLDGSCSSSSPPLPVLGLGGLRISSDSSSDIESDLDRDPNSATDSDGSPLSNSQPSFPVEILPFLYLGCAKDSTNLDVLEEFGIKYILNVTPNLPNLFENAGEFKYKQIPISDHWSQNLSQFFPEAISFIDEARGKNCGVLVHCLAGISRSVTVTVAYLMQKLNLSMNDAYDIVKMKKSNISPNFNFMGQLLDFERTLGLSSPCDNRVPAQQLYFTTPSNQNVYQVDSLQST

inhibition, inactive:
COc1cccc2c(=O)c(SC(F)(F)C(F)C(F)(F)F)c(C)[nH]c12 (stereo not given) -2.91%
C=CCOc1nc2c(c(=O)n(Cc3ccc(Cl)c(Cl)c3)c(=O)n2C)n1C -2.91%
COCCNc1cc(C)c(C#N)c2nc3ccccc3n12 13.9%
CC(C)(C)c1cccc(/C=N/O)c1O 7.93%
O=C(O)C1CSCN1S(=O)(=O)c1cccc2nsnc12 (stereo not given) -11.5%
CCN=C1SC(C(=O)Nc2ccc(Cl)c(Cl)c2)CC(=O)N1CC (stereo not given) 7.42%
CC1CN(c2oc(-c3cccs3)nc2C#N)CC(C)O1 (stereo not given) 0.671%

target: Voltage-gated potassium channel subunit beta-2 (Rattus norvegicus) (UniProt P62483); experiment: KvBeta enzyme negative modulators, primary screen, biochemical, NADPH fluorescence (AID 622); conditions: recombinant KvBeta, 4-cyanobenzaldehyde reduction, at 10 µM, stronger effect = higher value;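 also: slope of raw intensity against log time taken from 70 to 1610 s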
Sequence (P62483 whole entry, looked up): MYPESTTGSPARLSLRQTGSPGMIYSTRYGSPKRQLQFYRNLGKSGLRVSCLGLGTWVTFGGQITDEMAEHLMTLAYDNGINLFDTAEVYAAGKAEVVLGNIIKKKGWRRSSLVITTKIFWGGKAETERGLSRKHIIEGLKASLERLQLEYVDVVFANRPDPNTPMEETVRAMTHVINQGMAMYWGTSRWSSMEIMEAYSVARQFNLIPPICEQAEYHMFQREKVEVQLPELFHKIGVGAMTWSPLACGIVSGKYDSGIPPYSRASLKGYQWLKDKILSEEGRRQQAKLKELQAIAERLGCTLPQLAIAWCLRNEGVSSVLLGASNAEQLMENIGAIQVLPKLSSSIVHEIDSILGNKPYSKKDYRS

Fluorescence slope, inactive:
CCN1CCCC1Cn1cnc2c([nH]c3ccc(C)cc32)c1=O (stereo not given) -0.357
CCOC(=O)CSc1nc(N)c(C#N)c(-c2ccc(OC)cc2)c1C#N -0.52
CCOC(=O)CC1=C(C(=O)OCC)C(c2cc(OC)c(OC)cc2OC)C(C#N)=C(N)O1 (stereo not given) -0.345
CCCOc1ccc(/C(O)=C2/C(=O)C(=O)N(CCN(C)C)C2c2ccncc2)cc1 (stereo not given) -0.418
COCCOC(=O)C1=C(C)NC(SCC(=O)NC(C)(C)C)=C(C#N)C1c1ccco1 (stereo not given) -0.397
c1ccc(-c2nnc3n2N=C(c2ccc4c(c2)OCO4)CS3)nc1 -0.406
C=COC(=O)CSc1nc(-c2cccs2)ccc1C#N -0.385
Cn1c(=O)oc2cc(C(=O)c3ccccc3)ccc21 -0.332
CCOc1nc(SCCOc2ccc(C)cc2)nc(N(C)C)n1 -0.474
Cc1ccc(CC2CC(=O)N(c3ccc4c(c3)OCCO4)C2=O)cc1 (stereo not given) -0.513
COC(=O)Cn1cc(C(=O)OC)cc(Br)c1=O -0.539
CCN(CC)CCNC(=O)c1c(C)oc2cc(Br)c(OC)cc12 -0.55
N=c1c2c(-c3ccccc3)c(-c3ccccc3)n(Cc3ccccc3)c2ncn1CCCn1ccnc1 -0.292
Cc1cc(C)nc(N(C#N)S(=O)(=O)c2ccccc2Cl)n1 -0.406
CC1(C)Cc2c(sc3nc(SCC#N)n(C4CCCCC4)c(=O)c23)CO1 -0.356
CN1CCN(C(=O)CSc2nc(-c3cccs3)ccc2C#N)CC1 -0.299
O/N=C1\CCc2cc(Cl)ccc21 -0.48
CC(C)CC(C(=O)O)C(C)CC(=O)Nc1ccn(-c2ccccc2)n1 (stereo not given) -0.401
CCCOc1ccc(N2C(=O)CC(N(CCC)C(=O)CCC(=O)O)C2=O)cc1 (stereo not given) -0.384
CCCCC(C(=O)O)C(C)CC(=O)Nc1cccc(C(=O)O)c1 (stereo not given) -0.486
CC(C)C1Cc2c(C#N)c(N)n(C)c(=S)c2CO1 (stereo not given) -0.509
O=C(O)CC(NC(=O)COc1ccc(Cl)cc1Cl)C(=O)O (stereo not given) -0.404
O=C1C(=O)N(CCN2CCOCC2)C(c2ccccn2)/C1=C(/O)c1ccccc1 (stereo not given) -0.432
C=CCOC(=O)C1=C(C)NC(SCC(=O)N(CC)CC)=C(C#N)C1c1ccco1 (stereo not given) -0.417
CN1CCc2c(sc3ncn4nc(-c5ccccc5O)nc4c23)C1 -0.472
CN(C)c1ccc(-c2nn3c(-c4ccc(Cl)cc4)nnc3s2)cc1 -0.409
O=c1oc2c3c4c(cc2c(C(F)(F)F)c1CCN1CCOCC1)CCCN4CCC3 -0.315
c1ccc(N2CCN(c3nc(-c4ccccn4)nc4ccccc34)CC2)cc1 -0.413
Fc1ccc2[nH]c3c(N4CCN(Cc5ccc6c(c5)OCO6)CC4)ncnc3c2c1 -0.311
COc1ccc(OCC(=O)N2CCN(C(=O)c3cccc4ccccc34)CC2)cc1 -0.448
C=CCc1cccc(/C=N/c2ncn[nH]2)c1O -0.491
COc1cccc2c(=O)c(SC(F)(F)C(F)C(F)(F)F)c(C)[nH]c12 (stereo not given) -0.393
C=CCOc1nc2c(c(=O)n(Cc3ccc(Cl)c(Cl)c3)c(=O)n2C)n1C -0.492
COCCNc1cc(C)c(C#N)c2nc3ccccc3n12 -0.383
CC(C)(C)c1cccc(/C=N/O)c1O -0.526
O=C(O)C1CSCN1S(=O)(=O)c1cccc2nsnc12 (stereo not given) -0.496
CCN=C1SC(C(=O)Nc2ccc(Cl)c(Cl)c2)CC(=O)N1CC (stereo not given) -0.423
CC1CN(c2oc(-c3cccs3)nc2C#N)CC(C)O1 (stereo not given) -0.0506

Fluorescence slope, active:
CN=C1c2c(-c3ccccc3)c3cc(OC)ccc3n2CCN1C -0.118

target: Voltage-gated potassium channel subunit beta-2 (Rattus norvegicus) (UniProt P62483); experiment: KvBeta positive modulators, primary screen, biochemical, NADPH fluorescence (AID 623;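 active = NADPH fluorescence slope more negative than the mean of all samples by about 3 SD, 99.7% confidence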;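 also: fluorescence intensity change per second fitted from 20 to 320 s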); conditions: Recombinant KvBeta, NADPH fluorescence decrease slope, 10 min; at 10 µM; stronger effect = lower value

NADPH fluorescence slope, inactive:
CCN1CCCC1Cn1cnc2c([nH]c3ccc(C)cc32)c1=O (stereo not given) -0.000123
CCOC(=O)CSc1nc(N)c(C#N)c(-c2ccc(OC)cc2)c1C#N -3.8e-05
CCOC(=O)CC1=C(C(=O)OCC)C(c2cc(OC)c(OC)cc2OC)C(C#N)=C(N)O1 (stereo not given) 6.8e-06
CCCOc1ccc(/C(O)=C2/C(=O)C(=O)N(CCN(C)C)C2c2ccncc2)cc1 (stereo not given) -6.3e-05
CN=C1c2c(-c3ccccc3)c3cc(OC)ccc3n2CCN1C -9.2e-06
COCCOC(=O)C1=C(C)NC(SCC(=O)NC(C)(C)C)=C(C#N)C1c1ccco1 (stereo not given) -4e-05
c1ccc(-c2nnc3n2N=C(c2ccc4c(c2)OCO4)CS3)nc1 -0.000131
C=COC(=O)CSc1nc(-c2cccs2)ccc1C#N -2.3e-06
Cn1c(=O)oc2cc(C(=O)c3ccccc3)ccc21 -3.5e-05
CCOc1nc(SCCOc2ccc(C)cc2)nc(N(C)C)n1 3.1e-05
Cc1ccc(CC2CC(=O)N(c3ccc4c(c3)OCCO4)C2=O)cc1 (stereo not given) -0.000111
COC(=O)Cn1cc(C(=O)OC)cc(Br)c1=O -3.3e-05
CCN(CC)CCNC(=O)c1c(C)oc2cc(Br)c(OC)cc12 -3.1e-05
N=c1c2c(-c3ccccc3)c(-c3ccccc3)n(Cc3ccccc3)c2ncn1CCCn1ccnc1 9.2e-06
Cc1cc(C)nc(N(C#N)S(=O)(=O)c2ccccc2Cl)n1 -3.7e-06
CC1(C)Cc2c(sc3nc(SCC#N)n(C4CCCCC4)c(=O)c23)CO1 -4.5e-05
CN1CCN(C(=O)CSc2nc(-c3cccs3)ccc2C#N)CC1 -1.3e-05
O/N=C1\CCc2cc(Cl)ccc21 -0.000244
CC(C)CC(C(=O)O)C(C)CC(=O)Nc1ccn(-c2ccccc2)n1 (stereo not given) -3.3e-05
CCCOc1ccc(N2C(=O)CC(N(CCC)C(=O)CCC(=O)O)C2=O)cc1 (stereo not given) -9.2e-06
CCCCC(C(=O)O)C(C)CC(=O)Nc1cccc(C(=O)O)c1 (stereo not given) -0.000152
CC(C)C1Cc2c(C#N)c(N)n(C)c(=S)c2CO1 (stereo not given) -4e-05
O=C(O)CC(NC(=O)COc1ccc(Cl)cc1Cl)C(=O)O (stereo not given) -7.4e-05
O=C1C(=O)N(CCN2CCOCC2)C(c2ccccn2)/C1=C(/O)c1ccccc1 (stereo not given) -1.4e-05
C=CCOC(=O)C1=C(C)NC(SCC(=O)N(CC)CC)=C(C#N)C1c1ccco1 (stereo not given) -1.8e-05
CN1CCc2c(sc3ncn4nc(-c5ccccc5O)nc4c23)C1 -0.000226
CN(C)c1ccc(-c2nn3c(-c4ccc(Cl)cc4)nnc3s2)cc1 -0.000319
O=c1oc2c3c4c(cc2c(C(F)(F)F)c1CCN1CCOCC1)CCCN4CCC3 -4.5e-05
c1ccc(N2CCN(c3nc(-c4ccccn4)nc4ccccc34)CC2)cc1 -7.9e-05
Fc1ccc2[nH]c3c(N4CCN(Cc5ccc6c(c5)OCO6)CC4)ncnc3c2c1 3.2e-05
COc1ccc(OCC(=O)N2CCN(C(=O)c3cccc4ccccc34)CC2)cc1 -1.4e-05
C=CCc1cccc(/C=N/c2ncn[nH]2)c1O -0.000107
COc1cccc2c(=O)c(SC(F)(F)C(F)C(F)(F)F)c(C)[nH]c12 (stereo not given) -3e-05
C=CCOc1nc2c(c(=O)n(Cc3ccc(Cl)c(Cl)c3)c(=O)n2C)n1C -0.000116
COCCNc1cc(C)c(C#N)c2nc3ccccc3n12 1.2e-06
CC(C)(C)c1cccc(/C=N/O)c1O -2.2e-05
O=C(O)C1CSCN1S(=O)(=O)c1cccc2nsnc12 (stereo not given) -5.5e-05
CCN=C1SC(C(=O)Nc2ccc(Cl)c(Cl)c2)CC(=O)N1CC (stereo not given) -0.000131
CC1CN(c2oc(-c3cccs3)nc2C#N)CC(C)O1 (stereo not given) 4e-07
